# Data as given in PubChem BioAssay (NCATS).
# Records with an inconclusive call do not appear. Calls of active or inactive are those of the source. Unless noted, calls come from the whole dose curve; as a rule, active = well fitted curve in the direction sought with a large enough effect; inconclusive = small, poorly fitted or top-dose-only effect, or another doubt; inactive = no such curve, though single readings can be large; an effect the other way counts as inactive or inconclusive.
# Columns and labels:
# [1] = qHTS drug screen for cell cycle checkpoint inhibitors in PARPi-resistant BRCA-mutant ovarian cancer cell lines. (AID 1963452; calls by dose curve); settings: PEO1/OlaR viability, CellTiter-Glo luminescence, 96 h, stronger effect = lower value
# Method in brief: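 PEO1, PEO4 and PEO1/OlaR ovarian cancer cells, 600 per well, exposed 96 h at 37C to a dilution series. Viability read by CellTiter-Glo luminescence, normalized to DMSO and empty wells; activity summarized as Z-AUC.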
# [2] = target: Cytochrome P450 3A4 (Homo sapiens) (UniProt P08684); assay: qHTS for inhibitors of CYP3A4 against the NCATS DSHEA and TCM libraries (AID 1919971); settings: recombinant CYP3A4 enzyme activity, luminescence qHTS; series mostly up to 34.1 µM;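 note: % is set by controls: 0 for no effect and ±100 for the full control effect; inhibition lowers luminescence from luciferin made by CYP3A4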
# Chain of Cytochrome P450 3A4 (Homo sapiens) (P08684 whole entry, looked up): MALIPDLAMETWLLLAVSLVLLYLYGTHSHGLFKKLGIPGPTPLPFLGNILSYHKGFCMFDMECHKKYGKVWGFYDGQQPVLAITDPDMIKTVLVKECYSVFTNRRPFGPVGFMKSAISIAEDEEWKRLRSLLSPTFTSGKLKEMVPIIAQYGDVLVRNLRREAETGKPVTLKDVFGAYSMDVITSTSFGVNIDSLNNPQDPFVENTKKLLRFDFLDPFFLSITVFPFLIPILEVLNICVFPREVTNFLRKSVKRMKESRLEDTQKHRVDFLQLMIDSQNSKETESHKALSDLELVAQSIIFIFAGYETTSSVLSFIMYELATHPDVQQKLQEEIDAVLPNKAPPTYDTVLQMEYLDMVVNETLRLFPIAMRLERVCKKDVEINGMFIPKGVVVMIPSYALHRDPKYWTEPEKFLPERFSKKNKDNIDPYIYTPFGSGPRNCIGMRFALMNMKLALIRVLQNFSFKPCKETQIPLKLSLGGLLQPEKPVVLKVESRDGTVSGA
# Method in brief: (§1)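 Light output from converted D-luciferin reports remaining CYP activity. Compounds preincubate with enzyme and substrate for 15 min; NADPH regeneration (1x final) runs the reaction for 30-45 min.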
# [3] = target: Cytochrome P450 2D6 (Homo sapiens) (UniProt P10635); assay: qHTS for inhibitors of CYP2D6 against the NCATS DSHEA and TCM libraries (AID 1919972); settings: CYP2D6 enzymatic inhibition, luminescence qHTS; series mostly up to 34.1 µM; note: % is set by controls: 0 for no effect and ±100 for the full control effect
# Chain of Cytochrome P450 2D6 (Homo sapiens) (P10635 whole entry, looked up): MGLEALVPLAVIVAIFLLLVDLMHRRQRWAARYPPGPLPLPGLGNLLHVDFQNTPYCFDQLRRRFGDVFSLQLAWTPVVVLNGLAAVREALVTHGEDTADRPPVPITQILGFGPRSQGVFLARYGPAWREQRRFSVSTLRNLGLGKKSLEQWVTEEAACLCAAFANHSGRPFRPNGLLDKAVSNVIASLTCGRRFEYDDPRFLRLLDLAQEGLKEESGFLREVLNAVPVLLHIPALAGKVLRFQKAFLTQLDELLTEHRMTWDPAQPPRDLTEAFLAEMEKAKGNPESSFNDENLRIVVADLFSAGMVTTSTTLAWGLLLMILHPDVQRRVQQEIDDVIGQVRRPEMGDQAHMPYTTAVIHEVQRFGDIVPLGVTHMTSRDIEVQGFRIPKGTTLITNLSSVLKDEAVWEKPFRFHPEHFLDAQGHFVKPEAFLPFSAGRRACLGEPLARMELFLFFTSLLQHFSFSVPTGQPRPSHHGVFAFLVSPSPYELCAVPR
# Method in brief: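 Steps: enzyme plus luciferin substrate dispensed; test substances pinned; 15 min RT; 1x NADPH regenerating solution added, 30–45 min RT protected from light; detection reagent, 30 min RT; luminescence measured. Minus-enzyme wells as background.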
# [4] = target: Cytochrome P450 2C9 (Homo sapiens) (UniProt P11712); assay: qHTS for inhibitors of CYP2C9 against the NCATS DSHEA and TCM libraries (AID 1919973); settings: recombinant CYP2C9 enzyme activity, luminescence; series mostly up to 34.1 µM;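 note: luminogenic pro-luciferin CYP2C9 substrate turned into luciferin with NADPH regeneration; % is set by controls: 0 for no effect and ±100 for the full control effect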
# Chain of Cytochrome P450 2C9 (Homo sapiens) (P11712 whole entry, looked up): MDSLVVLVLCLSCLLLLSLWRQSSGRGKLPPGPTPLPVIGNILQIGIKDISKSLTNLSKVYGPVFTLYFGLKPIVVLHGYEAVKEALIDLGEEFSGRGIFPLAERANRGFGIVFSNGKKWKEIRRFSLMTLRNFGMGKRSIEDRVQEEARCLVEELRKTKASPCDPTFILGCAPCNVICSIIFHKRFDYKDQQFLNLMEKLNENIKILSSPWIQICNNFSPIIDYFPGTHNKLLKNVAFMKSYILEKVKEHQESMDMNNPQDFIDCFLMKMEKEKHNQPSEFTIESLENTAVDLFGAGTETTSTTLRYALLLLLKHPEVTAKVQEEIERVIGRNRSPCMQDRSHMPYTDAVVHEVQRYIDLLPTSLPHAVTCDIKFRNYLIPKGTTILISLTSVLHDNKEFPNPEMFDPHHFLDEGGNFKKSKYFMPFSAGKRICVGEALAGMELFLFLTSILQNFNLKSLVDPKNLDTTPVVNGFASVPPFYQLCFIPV
# Method in brief: as §1
# [5] = KB-3-1 P-gp reporter qHTS against the NCATS DSHEA and TCM libraries (AID 1919975); settings: KB-3-1 parental cells, CellTiter-Glo luminescence viability, 72 h; series mostly up to 26.1 µM; note: 0% is about no effect
# Method in brief: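 Parental KB-3-1 human cervical adenocarcinoma cells (500 cells/well, DMEM + 10% FBS) were treated with substances for ~72 h at 37C; viability was read by CellTiter-Glo luminescence.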
# [6] = qHTS Counterscreen for compound interference against the NCATS DSHEA and TCM libraries (AID 1919978); settings: firefly luciferase detection reagent interference, luminescence; note: % of control where 0% means no effect
# Method in brief: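 D-luciferin (1 uM final) or 100 mM potassium phosphate buffer alone was preincubated 15 min at RT with compounds (19.5 nM to 39.8 uM final). Luciferin detection reagent was then added and luminescence read after 30 min at RT.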
# [7] = Dual reporter qHTS for agonist of Pregnane X Receptor (hPXR) against the NCATS DSHEA and TCM libraries: Fluorescence readout (AID 1920058); settings: PXR dual reporter cells; series mostly up to 40 µM; note: 0% is about no effect
# Method in brief: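 Measures viability of the PXR reporter HepG2 line by protease-substrate fluorescence (405/540 nm), taken 1 h after CellTiter-Fluor addition. Substances are tested as concentration series over a ~24 h exposure, with rifampicin as agonist control.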
# [8] = target: Nuclear receptor subfamily 1 group I member 2 (Homo sapiens) (UniProt O75469); assay: Dual reporter qHTS for agonist of Pregnane X Receptor (hPXR) against the NCATS DSHEA and TCM libraries: Luminescence readout (AID 1920059); settings: hPXR dual reporter cells, luciferase luminescence agonist; series mostly up to 40 µM; note: potency is the fitted concentration of half-maximal effect
# Chain of Nuclear receptor subfamily 1 group I member 2 (Homo sapiens) (O75469 whole entry, looked up): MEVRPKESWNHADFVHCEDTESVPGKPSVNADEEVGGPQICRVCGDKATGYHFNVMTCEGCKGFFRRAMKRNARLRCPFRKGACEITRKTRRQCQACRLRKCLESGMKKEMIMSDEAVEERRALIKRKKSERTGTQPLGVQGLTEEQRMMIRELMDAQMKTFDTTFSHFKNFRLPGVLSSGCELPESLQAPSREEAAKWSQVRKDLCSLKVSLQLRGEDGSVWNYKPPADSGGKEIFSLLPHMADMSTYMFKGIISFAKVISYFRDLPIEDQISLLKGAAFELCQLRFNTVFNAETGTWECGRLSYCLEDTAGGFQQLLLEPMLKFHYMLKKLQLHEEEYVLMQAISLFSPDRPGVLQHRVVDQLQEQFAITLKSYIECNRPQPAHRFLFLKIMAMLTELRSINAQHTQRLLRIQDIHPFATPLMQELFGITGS
# Method in brief: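 hPXR-Luc HepG2 cells, 2000/well in 5% charcoal-stripped FBS medium, attached 5 h, then exposed 24 h at 37C to compounds. Viability by CellTiter-Fluor, then luciferase luminescence with ONE-Glo.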
# [9] = target: Nuclear receptor subfamily 1 group I member 2 (Homo sapiens) (UniProt O75469); assay: Dual reporter qHTS for antagonist of Pregnane X Receptor (hPXR) against the NCATS DSHEA and TCM libraries: Luminescence Readout (AID 1920060); settings: hPXR dual reporter cells, luciferase luminescence, antagonist mode; series mostly up to 40 µM;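 note: HepG2 cells carrying hPXR luciferase reporter stimulated with rifampicin at 2 µM; 0% is about no effect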
# Method in brief: (§2)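 hPXR-Luc HepG2 cells exposed 24 h at 37 C to compounds with 2 uM rifampicin in antagonist mode; luciferase luminescence measured by ONE-Glo, with CellTiter-Fluor viability read beforehand.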
# [10] = Dual reporter qHTS for antagonist of Pregnane X Receptor (hPXR) against the NCATS DSHEA and TCM libraries: Fluorescence Readout (AID 1920061); settings: PXR dual reporter cells, antagonist mode; series mostly up to 40 µM; note: 0% is about no effect
# Method in brief: as §2
# [11] = qHTS for identification of novel therapeutic agents for treatment of microphthalmiaassociated transcription factor (MiT) renal cell carcinoma (RCC) (AID 1963991); settings: CellTiter-Glo, 48 h, stronger effect = lower value
# Method in brief: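 Three TFE3-fusion RCC lines (UOK109, UOK124, UOK145), 500 cells/well in complete medium, were treated with MIPE 4.0 compounds for 48 hours at 37 C. Viability was by CellTiter-Glo luminescence, normalized to DMSO (100%) and empty wells (0%); curves fitted over 11 concentrations.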
# [12] = target: Cytochrome P450 2C19 (Homo sapiens) (UniProt P33261); assay: qHTS for inhibitors of CYP2C19 against the NCATS DSHEA and TCM libraries (AID 1919974); settings: CYP2C19 enzyme inhibition, luminescence qHTS;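 note: luminescence from luciferin released by CYP2C19 oxidation of a pro-luciferin substrate; potency is the fitted concentration of half-maximal effect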
# Chain of Cytochrome P450 2C19 (Homo sapiens) (P33261 whole entry, looked up): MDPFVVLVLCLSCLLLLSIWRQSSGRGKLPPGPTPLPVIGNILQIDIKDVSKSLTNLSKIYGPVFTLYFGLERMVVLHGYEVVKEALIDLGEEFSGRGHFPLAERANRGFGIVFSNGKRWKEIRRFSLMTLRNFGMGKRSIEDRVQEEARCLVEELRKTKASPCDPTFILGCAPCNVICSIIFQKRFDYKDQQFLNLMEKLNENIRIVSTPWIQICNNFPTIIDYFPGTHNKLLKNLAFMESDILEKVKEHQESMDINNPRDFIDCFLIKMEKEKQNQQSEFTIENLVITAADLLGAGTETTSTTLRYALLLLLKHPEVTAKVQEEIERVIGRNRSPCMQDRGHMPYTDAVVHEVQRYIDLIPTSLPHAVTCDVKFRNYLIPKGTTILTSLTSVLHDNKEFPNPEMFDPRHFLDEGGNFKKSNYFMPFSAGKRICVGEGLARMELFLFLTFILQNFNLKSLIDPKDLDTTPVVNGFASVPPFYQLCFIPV
# Method in brief: as §1
# [13] = measured here: PEO1 parental Z-AUC
# [14] = TFE3-RCC UOK109 viability, measured here: UOK109 Z-AUC
# [15] = TFE3-RCC viability, measured here: UOK124 Z-AUC
# [16] = TFE3-RCC viability, measured here: UOK145 Z-AUC
smiles,measurement,setting,value
Clc1cc(Cl)cc(CNc2ncncc2-c2ccc3c(c2)OCO3)c1,Z-AUC,[1],0.335 (inactive)
same,Z-AUC,[1]; [13],-0.24
same,Z-AUC,[1]; measured here: PEO4 Z-AUC,-0.467
c1cc(-c2sc(-c3ccncc3)c(-c3ccncc3)c2-c2ccncc2)ccn1,Z-AUC,[1],1.76 (inactive)
same,Z-AUC,[1]; [13],1.54
same,Z-AUC,[1]; measured here: PEO4 Z-AUC,1.03
O=c1c(O)c(-c2ccc(O)cc2)oc2cc(O)cc(O)c12,Z-AUC,[1],0.889 (inactive)
same,Z-AUC,[1]; [13],1.15
same,Z-AUC,[1]; measured here: PEO4 Z-AUC,1.73
COc1cc(O)c2c(c1)C(=O)c1cc(C)cc(O)c1C2=O,outcome,[2],inactive
same,outcome,[3],inactive
same,outcome,[4],inactive
same,outcome,[5],inactive
same,max response,[6],1.06% (inactive)
same,outcome,[7],inactive
same,Potency,[8],inactive
same,outcome,[9],inactive
same,outcome,[10],inactive
same,z-score,[11]; [14],1.36
same,z-score,[11]; [15],1.13
same,z-score,[11]; [16],1.08
C=C1C(=O)[C@@]23C(CC[C@@H]1[C@H]2O)[C@@]12CO[C@]3(O)[C@@H](O)[C@@H]1C(C)(C)CC[C@@H]2O (stereo partly specified),Z-AUC,[1],-0.857 (inactive)
same,Z-AUC,[1]; [13],-1.05
same,Z-AUC,[1]; measured here: PEO4 Z-AUC,-1.08
Cc1ccc(C(=O)Nc2cccc(C(F)(F)F)c2)cc1Nc1nc(-c2cccnc2)nc2c1cnn2C,Z-AUC,[1],0.462 (inactive)
same,Z-AUC,[1]; [13],0.182
same,Z-AUC,[1]; measured here: PEO4 Z-AUC,0.562
Cc1cccc(Nc2nc(-c3ccncc3)cs2)c1,Z-AUC,[1],0.772 (inactive)
same,Z-AUC,[1]; [13],0.626
same,Z-AUC,[1]; measured here: PEO4 Z-AUC,0.437
COc1ccc(-c2cc(=O)c3c(O)cc(O)cc3o2)cc1O,Z-AUC,[1],0.388 (inactive)
same,Z-AUC,[1]; [13],0.498
same,Z-AUC,[1]; measured here: PEO4 Z-AUC,0.413
CCn1c(C(=O)N(C2CC2)C2CC2)cc2c3c(ncn3C)c(Nc3cc(C)n(C)n3)nc21,Z-AUC,[1],0.749 (inactive)
same,Z-AUC,[1]; [13],1.24
same,Z-AUC,[1]; measured here: PEO4 Z-AUC,1.3
CC(C)OC(=O)C(C)(C)Oc1ccc(C(=O)c2ccc(Cl)cc2)cc1,Z-AUC,[1],-0.547 (inactive)
same,Z-AUC,[1]; [13],-0.458
same,Z-AUC,[1]; measured here: PEO4 Z-AUC,0.0191
COc1cccc(-c2cc(=O)c3ccccc3o2)c1N,Z-AUC,[1],-0.672 (inactive)
same,Z-AUC,[1]; [13],-0.47
same,Z-AUC,[1]; measured here: PEO4 Z-AUC,-0.869
N#CC1(c2ccc(NC(=O)c3cccnc3NCc3ccncc3)cc2)CCCC1,Z-AUC,[1],1.21 (inactive)
same,Z-AUC,[1]; [13],1.37
same,Z-AUC,[1]; measured here: PEO4 Z-AUC,1.27
COc1ccc(-c2coc3cc(O)ccc3c2=O)cc1,outcome,[2],inactive
same,outcome,[3],inactive
same,outcome,[4],inactive
same,Potency,[12],14.1 µM (active)
same,outcome,[5],inactive
same,max response,[6],-1.37% (inactive)
same,outcome,[7],inactive
same,outcome,[9],inactive
same,outcome,[10],inactive
same,z-score,[11]; [14],0.416
same,z-score,[11]; [15],0.783
same,z-score,[11]; [16],0.452
CC(C)(C)C(=O)Oc1ccc2c(c1)nc(NC(=O)c1cccc([N+](=O)[O-])c1)n2CCCO,Z-AUC,[1],-0.205 (inactive)
same,Z-AUC,[1]; [13],0.0755
same,Z-AUC,[1]; measured here: PEO4 Z-AUC,-0.141
O=c1cc(-c2cccc3c2Sc2ccccc2S3)oc(N2CCOCC2)c1,Z-AUC,[1],1.05 (inactive)
same,Z-AUC,[1]; [13],1.03
same,Z-AUC,[1]; measured here: PEO4 Z-AUC,0.875
C[C@]12CCC3c4ccc(O)cc4CCC3C1CCC2=O (stereo partly specified),Z-AUC,[1],1.36 (inactive)
same,Z-AUC,[1]; [13],0.945
same,Z-AUC,[1]; measured here: PEO4 Z-AUC,1.78
O=c1c(-c2ccc(O)cc2)coc2cc(O[C@@H]3O[C@H](CO)[C@H](O)[C@H](O)[C@H]3O)ccc12,outcome,[2],inactive
same,outcome,[3],inactive
same,outcome,[5],inactive
same,max response,[6],1.56% (inactive)
same,outcome,[7],inactive
same,Potency,[8],inactive
same,outcome,[9],inactive
same,outcome,[10],inactive
same,z-score,[11]; [14],0.945
same,z-score,[11]; [15],2.11
same,z-score,[11]; [16],1.28
COC(=O)[C@@H]1[C@H]2C[C@H]3c4[nH]c5ccccc5c4CCN3C[C@@H]2CC[C@@H]1O,Z-AUC,[1],0.808 (inactive)
same,Z-AUC,[1]; [13],0.498
same,Z-AUC,[1]; measured here: PEO4 Z-AUC,0.659
COc1ccc2c(Oc3ccc(NC(=O)c4c(C)n(CC(C)(C)O)n(-c5ccccc5)c4=O)nc3)ccnc2c1,Z-AUC,[1],0.509 (inactive)
same,Z-AUC,[1]; [13],0.436
same,Z-AUC,[1]; measured here: PEO4 Z-AUC,-0.433
CC(=O)OC1C(C)OC(Oc2c(-c3ccc(O)cc3)oc3cc(O)cc(O)c3c2=O)C(O)C1OC(C)=O (stereo unspecified),Z-AUC,[1],-0.58 (inactive)
same,Z-AUC,[1]; [13],-0.801
same,Z-AUC,[1]; measured here: PEO4 Z-AUC,-0.512
CNC1CCC(N(Cc2cccc(-c3ccncc3)c2)C(=O)c2sc3c(F)ccc(F)c3c2Cl)CC1 (stereo unspecified),Z-AUC,[1],-0.961 (inactive)
same,Z-AUC,[1]; [13],-0.582
same,Z-AUC,[1]; measured here: PEO4 Z-AUC,-1.33
O=C(CCCCCCC(=O)Nc1ccccc1)NO,Z-AUC,[1],-0.11 (inactive)
same,Z-AUC,[1]; [13],-0.486
same,Z-AUC,[1]; measured here: PEO4 Z-AUC,-0.541
Cc1nc(N)sc1-c1ccnc(Nc2ccc(N3CCOCC3)cc2)n1,Z-AUC,[1],-0.158 (inactive)
same,Z-AUC,[1]; [13],-0.029
same,Z-AUC,[1]; measured here: PEO4 Z-AUC,-0.545
Nc1ncnc2c1nc(Cl)n2[C@@H]1O[C@H](CO)[C@@H](O)[C@@H]1O,Z-AUC,[1],0.764 (inactive)
same,Z-AUC,[1]; [13],-0.225
same,Z-AUC,[1]; measured here: PEO4 Z-AUC,-0.377
Nc1ncnc2ccccc12,Z-AUC,[1],-0.0198 (inactive)
same,Z-AUC,[1]; [13],0.844
same,Z-AUC,[1]; measured here: PEO4 Z-AUC,0.705
O=c1cc(-c2ccc(O)cc2)oc2cc(O)cc(O)c12,Potency,[12],6.31 µM (active)
same,outcome,[5],inactive
same,max response,[6],-0.0344% (inactive)
same,outcome,[7],inactive
same,Potency,[8],31.6 µM (active)
same,outcome,[9],inactive
same,outcome,[10],inactive
O=C(Nc1ccccc1Br)N[C@@H]1CCN(c2ccc(C(F)(F)F)cn2)C1,Z-AUC,[1],-0.871 (inactive)
same,Z-AUC,[1]; [13],0.714
same,Z-AUC,[1]; measured here: PEO4 Z-AUC,0.446
